In PubChem BioAssay (NCATS):
Inconclusive results are not listed. Entries that show only a call come without a potency. Activity calls are given as the source filed them. Calls come from the whole dose curve; as a rule, active = well fitted inhibition curve with a large enough effect; inconclusive = small, poorly fitted or top-dose-only effect; inactive = flat fitted curve, though single readings scatter.

System: CRL-7250
Experiment: qHTS assay to identify novel small-molecules to repurpose for Merkel cell carcinoma treatment (AID 1296009); note: nearly all actives have a fitted effect of over 60% in size
Conditions: MCC and control cell lines, CellTiter-Glo viability, 72 h; series mostly up to 92 µM
Summary of the method: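 qHTS format: cells treated with library compounds in DMSO across 8 (NPC) or 11 (MIPE) concentrations. Readout after 72 hr at 37 degree celsius was CellTiter-Glo luminescence.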

Structure (SMILES)	Potency	outcome
Cn1c2ccc(NC(=O)c3ccccc3)cc2c(=O)n2nc(C(=O)O)cc12	inactive	–
O=C(O)Cc1nn(Cc2nc3cc(C(F)(F)F)ccc3s2)c(=O)c2nccnc12	inactive	–
CC(=O)c1cc2c(cc1O)OC(C)(C)C=C2	inactive	–
CC1=C2C(=O)C=C(CO)[C@@H]2[C@H]2OC(=O)[C@H](C)[C@@H]2[C@@H](O)C1	inactive	–
C[C@H]1O[C@@H](O[C@H]2CC[C@@]3(C)C(CC[C@]4(C)C3CC=C3C5CC(C)(C)CC[C@]5(C(=O)O)CC[C@]34C(=O)O)C2(C)C)[C@H](O)[C@@H](O)[C@@H]1O (stereo partly specified)	inactive	–
C=C(C)[C@@H]1CC[C@]2(C)CC[C@]3(C)C(CCC4[C@@]5(C)CC[C@H](O)C(C)(C)C5CC[C@]43C)C12 (stereo partly specified)	inactive	–
C=CC1C(O[C@@H]2O[C@H](CO)[C@@H](O)[C@H](O)[C@H]2O)OC=C(C(=O)OC)C1CC(=O)O (stereo partly specified)	inactive	–
Cc1cc(Nc2nc(NC(C)c3ncc(F)cn3)ncc2Cl)n[nH]1 (stereo unspecified)	inactive	–
CC(C)(O)C1CCC(C)(C2CCC3(C)C4CCC5C(C)(C(=O)OC6OC(CO)C(O)C(O)C6O)C(O)CC(O)C56CC46CCC23C)O1 (stereo unspecified)	inactive	–
C=CC1(C)CC(OC(=O)/C(C)=C\COC(C)=O)C(C(=C)C(=O)O)C(O)C1C(=C)CO (stereo unspecified)	inactive	–
COc1cccc2c1CCC[C@H]2CN(C)CCc1ccc2ccoc2c1	inactive	–
OC[C@H]1O[C@@H](Oc2ccccc2)[C@H](O)[C@@H](O)[C@@H]1O	inactive	–
C=C1C[C@@]23CCC4[C@@](C)(CCC[C@@]4(C)C(=O)OC)C2CC[C@@H]1C3 (stereo partly specified)	inactive	–
NC(N)=NCCC[C@H](NC(=O)c1sccc1NS(=O)(=O)c1cccc2nsnc12)C(=O)O	inactive	–
COc1cnc(-n2cnc(C)n2)c2[nH]cc(C(=O)C(=O)N3CCN(C(=O)c4ccccc4)CC3)c12	inactive	–
CC[C@H](C)[C@H](NC(=O)[C@H](Cc1ccc(O)cc1)NC(=O)[C@@H](N)C(C)C)C(=O)N[C@@H](Cc1cnc[nH]1)C(=O)N1CCC[C@H]1C(=O)N[C@@H](Cc1ccccc1)C(=O)O	–	inactive [at 4.96 µM]

Structure (SMILES)	Potency	outcome
O=C(NCc1ccc(F)cc1)C(=O)c1c[nH]c2ccccc12	inactive	–
C[C@@H]1CC[C@]2(C(=O)O[C@@H]3O[C@H](CO)[C@@H](O)[C@H](O)[C@H]3O)CC[C@]3(C)C(=CCC4[C@@]5(C)C[C@@H](O)[C@H](O)[C@](C)(C(=O)O)C5CC[C@]43C)[C@@H]2[C@]1(C)O (stereo partly specified)	inactive	–
CCCCC(=O)N1c2ccccc2NC2=C(C(=O)CCC2)C1c1ccccc1Cl (stereo unspecified)	inactive	–
C[C@@H]1O[C@@H](O[C@H]2[C@H](O)[C@@H](O)[C@H](OC(=O)[C@]34CCC(C)(C)C[C@H]3C3=CCC5[C@@]6(C)CC[C@H](O[C@@H]7O[C@H](C(=O)O)[C@@H](O)[C@H](O)[C@H]7O)C(C)(C)C6CC[C@@]5(C)[C@]3(C)CC4)O[C@@H]2CO)[C@H](O)[C@H](O)[C@H]1O (stereo partly specified)	–	inactive [at 9.27 µM]
OCC1=CC[C@@H]2C=CO[C@@H](O[C@@H]3O[C@H](CO)[C@@H](O)[C@H](O)[C@H]3O)[C@H]12	inactive	–
O=C(c1ccc(C#Cc2cccc(F)c2)cn1)N1CC2CC2C1 (stereo unspecified)	inactive	–
COC1C=C([C@@H]2CC=C3[C@@]4(C)C(CC[C@]32C)[C@@]2(C)C=CC(=O)C(C)(C)C2C[C@H]4OC(C)=O)C(=O)O1 (stereo partly specified)	inactive	–
COc1ccc(CNC(=O)c2cc(-c3cncc(C)c3)ncc2-c2nccs2)nc1OC	inactive	–
Nc1nc2c(cnn2CCCc2ccc(O)cc2)c2nc(-c3ccco3)nn12	inactive	–
COc1cc2ncnc(Nc3cccc(O)c3)c2cc1OC	inactive	–
Cc1cc(-c2ncc(-c3cccnc3)cc2/C=C/c2ccccc2)cnc1-c1cccnc1	inactive	–
CCNC(=O)[C@@H]1CCCN1C(=O)[C@H](CCCN=C(N)N)NC(=O)[C@H](CC(C)C)NC(=O)[C@@H](C)NC(=O)[C@H](Cc1ccc(O)cc1)NC(=O)[C@H](CO)NC(=O)[C@H](Cc1c[nH]c2ccccc12)NC(=O)[C@H](Cc1cnc[nH]1)NC(=O)[C@@H]1CCC(=O)N1	inactive	–
Cc1ccc(NC(=O)C(=O)NC2CC(C)(C)NC(C)(C)C2)cc1	inactive	–
CCCCc1ccc(NS(=O)(=O)c2ccc(F)cc2)cc1	inactive	–
Cc1cc(Cn2cnc3c2CC(C(=O)O)N(C(=O)C(c2ccccc2)c2ccccc2)C3)ccc1N(C)C (stereo unspecified)	inactive	–
